# Rows were chosen to be rich in hits. Some 12% of all compounds tested hit in one or more screens of this group.
# HP1b chromo inh: HTS for Inhibitors of HP1-beta Chromodomain Interactions with Methylated Histone Tails. AlphaScreen HP1-beta / biotin-H3K9me3 peptide binding. Potency, µM (doses to about 114 µM), for the others: at the top dose activity change, negative = inhibition, usual class: inhibitors. 0.56% of 390,000 active. AID 540317, 2011; further: nearly all actives have a fitted effect of over 70% in size
# Target sequence (P83916 whole entry, looked up): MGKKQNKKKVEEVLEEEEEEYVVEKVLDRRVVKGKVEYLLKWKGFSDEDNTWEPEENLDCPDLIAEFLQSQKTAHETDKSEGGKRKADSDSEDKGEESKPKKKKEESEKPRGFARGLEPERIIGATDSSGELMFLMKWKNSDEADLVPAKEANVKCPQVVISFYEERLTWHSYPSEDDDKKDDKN
#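 HP1-beta protein (50 nM final) preincubated 30 min at room temperature with biotinylated H3(1-18)K9me3 peptide (50 nM) in PBS pH 7.4, 0.01% Tween-20, then compound added for 30 min. AlphaScreen streptavidin donor/nickel chelate acceptor beads (10 ug/mL final), 30 min dark, luminescence read.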
# Sfp PPTase inh: qHTS Assay for Inhibitors of Bacillus subtilis Sfp phosphopantetheinyl transferase (PPTase); 3.5% of 310,000 active; Biochemical Sfp PPTase activity, qHTS; 4'-phosphopantetheinyl transferase ffp (Bacillus subtilis), Q9F4F7; Potency, µM, inactives show largest response in the series, negative = inhibition, hits mostly inhibitors;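 further: the enzyme is Sfp with the accession as filed and its product quenches rhodamine fluorescence; 0% = enzyme reaction without inhibitor and -100% = no enzyme wells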
#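 Fluorescence-quenching assay with 15 nM Sfp, 5 uM rhodamine-CoA and 12.5 uM BHQ-2-labelled ybbR peptide in pH 7.6 Hepes/MgCl2 buffer. Enzyme was pre-incubated with compound for 15 min at room temperature. Rate was taken from the 30-min fluorescence change (525/598 nm).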
# JMJD2A Tudor inh: qHTS Assay for Inhibitors of JMJD2A-Tudor Domain | Lysine-specific demethylase 4A (Homo sapiens), O75164 | AlphaScreen JMJD2A-Tudor / H3K4me3 peptide binding | Potency, µM (doses to about 114 µM), for the others: at the top dose activity change, negative = inhibition, hits mostly inhibitors | 4.4% of 390,000 active; further: on the % scale 0 is the no-effect control and ±100 the full control effect; nearly all actives have a fitted effect of over 50% in size
# BAZ2B inh: qHTS Assay for Inhibitors of BAZ2B | Bromodomain adjacent to zinc finger domain protein 2B (Homo sapiens), Q9UIF8 | AlphaScreen BAZ2B-H3K14Ac peptide displacement | Potency, µM (titrated, usually from 114 µM), for inactives: at the highest dose activity change, negative = inhibition, most hits filed as inhibitors | 4.4% of 360,000 active; further: on the % scale 0 is the no-effect control and ±100 the full control effect; nearly all actives have a fitted effect of over 60% in size
#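 Protein-peptide AlphaScreen: BAZ2B 50 nM, b-H3K14Ac 50 nM, 1x PBS pH 7.4 + 0.01% Tween-20. Preincubation 30 min RT; cpd 30 min RT (top 110 uM); beads 20 min RT, light-protected.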
# G9a inh: qHTS Assay for Inhibitors of Histone Lysine Methyltransferase G9a; Histone-lysine N-methyltransferase EHMT2 (Homo sapiens), Q96KQ7; G9a H3K9 monomethylation, AlphaScreen, 2 h; Potency, µM (titrated, usually from 102 µM), inactives show at the top dose activity, negative = inhibition, actives largely listed as inhibitors; 8.8% of 350,000 active; AID 504332, 2011; further: on the % scale 0 is the no-effect control and ±100 the full control effect; nearly all actives have a fitted effect of over 75% in size
# Target sequence (Q96KQ7 913-1193 limits assumed): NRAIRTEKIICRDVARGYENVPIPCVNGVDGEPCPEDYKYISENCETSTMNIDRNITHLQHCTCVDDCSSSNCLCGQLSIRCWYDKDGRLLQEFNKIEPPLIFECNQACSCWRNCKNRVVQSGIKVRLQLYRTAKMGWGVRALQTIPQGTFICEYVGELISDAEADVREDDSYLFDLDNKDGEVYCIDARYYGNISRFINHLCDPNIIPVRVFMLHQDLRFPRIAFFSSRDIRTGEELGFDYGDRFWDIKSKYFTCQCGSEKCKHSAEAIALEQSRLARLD
#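 Signal arises when biotinylated H3K9 peptide, once monomethylated, bridges streptavidin donor and antibody-captured acceptor beads. Enzyme at 20 nM was preincubated 15 min with test compounds; peptide 500 nM and SAM 20 uM then reacted for 2 h.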
# PLK1 PBD inh: qHTS for Inhibitors of PLK1-PDB (polo-like kinase 1 - polo-box domain): Primary Screen. Serine/threonine-protein kinase PLK1 (Homo sapiens), P53350. Plk1 PBD binding of FITC phosphopeptide, fluorescence polarization. Potency, µM, for the others: max response, negative = inhibition, most hits filed as inhibitors. 2.8% of 360,000 active. AID 720504, 2013; further: series mostly up to about 57 µM; on the % scale 0 is the no-effect control and ±100 the full control effect; nearly all actives have a fitted effect of over 65% in size
# Numbers without * were called inactive; ? = inconclusive; . = no result shown; ! = not active in a repeat; [ ] = remark or other dose. The call rests on the fitted dose curve; in most records, active means well fitted curve in the direction sought with a large enough effect; inconclusive means small, poorly fitted or top-dose-only effect, or another doubt; inactive means no such curve, though single readings can be large; an effect the other way counts as inactive or inconclusive. Potency means the concentration at half of the fitted maximal effect.
SMILES,HP1b chromo inh,Sfp PPTase inh,JMJD2A Tudor inh,BAZ2B inh,G9a inh,PLK1 PBD inh
Cn1cccc1/C=C1\C(=O)NC(=O)N(Cc2ccccc2)C1=O,?,-1.4%,?,50.1µM*,?,?
CCCCCOc1ccc(C)cc1CN(CCCl)CCCl,28.8%,?,-21.4%,-6.1%,.,23.8µM*
Cc1ccc(NC(=O)Cn2cc(C(=O)c3ccccc3)c3ccccc32)cc1,37.5%,.,39.8µM*,-20.3%,-8.5%[59 µM],.
CC(C)c1ccc(N2C(=O)CC(=O)NC2=O)cc1,23.0%,7.4%,-16.4%,1.4%,-28.9%,-17.4%
Cc1n[nH]c(C)c1CCCCOc1ccc([N+](=O)[O-])cc1,17.8%,5.7%,-15.0%,-19.7%,50.1µM*,-0.1%
COc1ccc(C(=O)C(C)(C)NO)cc1,?,-5.7%,50.1µM*,?,?,-13.2%
COc1ccc(-c2noc(=O)n2Cc2cc(C)ccc2C)cc1,56.0%,12.8%,41.9%,-20.1%,-2.9%,1.5%
Cc1cc(/C=C2/C(=O)NC(=O)N(C)C2=O)c(C)n1-c1ccccc1,49.0%,-0.2%,-26.7%,-12.6%,?,3.1%
CC/C(=N\Nc1ccccc1)c1c(O)[nH]c(=O)[nH]c1=O,29.1%,6.0%,-19.3%,0.4%,44.7µM*,7.1%
CCOC(=O)[C@]12Cc3cc4ccccc4cc3[C@H]1N(Cc1ccccc1)C(=O)c1ccccc12,.,.,.,.,.,11.9µM*
CCOC(=O)c1cn2nc(OP(=S)(OCC)OCC)cc2nc1C,121.8%,-14.3%,79.3%,76.9%,20µM*,-19.0%
CN(C)C(=O)Oc1ccc(C(=O)c2ccccc2)cc1,24.7%,4.2%,-4.2%,3.8%,16.2%[59 µM],-0.5%
Clc1ccc(N2CC3CCC(C2)N3)nn1,.,.,.,.,23.8µM*,.
C[N+]1(C)C2CC[C@H]1CC(OC(=O)[C@@H](CO)c1ccccc1)C2 (stereo not given in full),.,8.1%,.,.,-3.2%[59 µM],.
COc1ccc(C(C)=O)cc1CC(C(=O)c1ccc(C)c(C)c1)N(C)C (stereo not given),38.8%,5.0%,-10.1%,-29.3%,-6.0%[59 µM],-6.1%
CN1C2CCC1CC(OC(=O)c1ccc(Cl)cc1)C2 (stereo not given),11.3%,17.1%,-6.8%[11.4 µM],-24.0%,20.5%[59 µM],26.7µM*
COc1ccc(CN2CCN(C(=O)Cc3ccccc3)CC2)cc1OC,.,.,.,.,.,-7.8%
CCCN1CCC[C@@H]2Cc3nc(N)ncc3C[C@H]21,23.9%,.,-30.3%,.,10.6µM*!,-6.0%
CCOC(=O)c1c(C)n(Cc2ccco2)c2ccc(O)cc12,16.3%,44.7µM*,-26.8%,?,8.91µM*,-4.8%
O=[N+]([O-])c1ccc([As](=O)(O)O)cc1,.,4.7%,.,.,?,.
CC(=O)OC1C[C@@]2(C)C(c3ccoc3)C[C@H]3O[C@@]32[C@@]2(C)C(=O)C(O)=C3C(C)(C)C(=O)C=C[C@]3(C)C12 (stereo not given in full),.,-3.2%,.,.,-42.0%[2.33 µM],.
O=C(NC(=O)c1c(F)cccc1F)Nc1cc(Cl)c(OC(F)(F)C(F)C(F)(F)F)cc1Cl (stereo not given),.,13.5%,.,.,1.4%[12.7 µM],.

# Bioassay records: PubChem BioAssay, National Center for Advancing Translational Sciences (NCATS)
